Experimental data published in ChEMBL document CHEMBL3988442, “University of Dundee, Small-Polar-MMV Screening Library” (2021).
The campaign covered roughly 48,000 compounds. About 13,000 (27%) showed an effect of 50% or more. Some of the results follow.

test system: Wolbachia pipientis; assay: Anti-Wolbachia Cell-Based Screen; type: functional; design: scale not given: in the data most compounds retested in dose-response had high values; settings: 5 µM

Compared with `CCc1nnc(CNC(=O)c2cc3c(nc2OC)CCC3)s1`, `CS(=O)(=O)NCc1ccc(C(=O)NCc2ccc3c(c2)CCC3)o1` is lower in “Percent Effect” value: 18.91% for the first, 9.511% for the second.

Going from `CCN1CCN(C(=O)c2cc(F)cc3nc(C)c(C)nc23)CC1` to `Cc1cc(C(=O)N2CCCC(Cn3cc(C4CC4)nn3)C2)nc(C)n1` (stereo unspecified), the “Percent Effect” value falls from -0.6809% to -17.66%.

First: CC(C)[C@@H](C)NC(=O)N1CCn2nc(C(=O)NCCN(C)C)cc2C1
Second: CC(C)N(C)C(=O)C1=NOC2(CCN(C(=O)NCc3cccnc3)C2)C1 (stereo unspecified)
The “Percent Effect” value of the first is lower: -12.94% for the first, -9.701% for the second.

Compared with `O=C(Cn1cccnc1=O)NC(Cc1cccs1)c1ccccn1` (stereo unspecified), `CC(C)CC(NCc1cccs1)c1ccccn1` (stereo unspecified) is higher in “Percent Effect” value: -8.701% for the first, 107.8% for the second.

First: CC(C)CC(NCc1cscn1)c1ccccn1 (stereo unspecified)
Second: CC(C)CC(NCc1ccsc1)c1ccccn1 (stereo unspecified)
The “Percent Effect” value of the first is lower: 95.9% for the first, 110.4% for the second.

Going from `COc1ccccc1NCc1cscn1.Cl` to `COc1cc(C(C)NCc2cscn2)ccc1SC(F)F` (stereo unspecified), the “Percent Effect” value falls from -2.575% to -37.81%.

Going from `CC(C)Cc1nnc(NCc2ccsc2)o1` to `CC(C)(C)Cc1nnc(NCc2cccc(C#N)c2)o1`, the “Percent Effect” value falls from -5.765% to -57.27%.

Compared with `CC(NCc1cccc(C#N)c1)c1ccccn1.Cl` (stereo unspecified), `CC(NC(=O)Nc1cccnc1N1CCCC1)c1ccccn1` (stereo unspecified) is higher in “Percent Effect” value: -10.04% for the first, 9.094% for the second.

Compared with `NC(=O)C(NCc1cccs1)c1ccccc1` (stereo unspecified), `NC(=O)NC(=O)CCSc1ccccc1Cl` is lower in “Percent Effect” value: 8.593% for the first, -10.1% for the second.

First: O=C(NCCc1[nH]nc2c1CCCC2)C1CCCN(Cc2ccco2)C1 (stereo unspecified)
Second: CS(=O)(=O)NC1CCCN(C(=O)Nc2cccnc2N2CCCC2)C1 (stereo unspecified)
The “Percent Effect” value of the first is lower: 3.369% for the first, 111.1% for the second.

First: COc1ccc(Cl)cc1CS(=O)(=O)Cc1cc(C)on1
Second: Cc1noc(C)c1CS(=O)(=O)CC(=O)N(C)Cc1cccc(F)c1
The “Percent Effect” value of the first is higher: 6.419% for the first, -54.06% for the second.

Compared with `CC(C)OCCS(=O)(=O)c1nccn1-c1cccc(F)c1`, `CN(CCn1cccn1)S(=O)(=O)c1cccc(F)c1C#N` is lower in “Percent Effect” value: -15.74% for the first, -19.52% for the second.

Going from `c1cc(C[C@H]2[C@H](N3CCOCC3)CCN2Cc2ccoc2)ccn1` to `CCn1c(CN2CCCC2)nnc1C1CCN(Cc2ccncc2)CC1`, the “Percent Effect” value falls from 0.9808% to -5.506%.

Going from `CCN(CCCNc1ncnc2cc(F)c(F)cc12)S(C)(=O)=O` to `CCN(CCC(F)(F)F)S(=O)(=O)c1cccc(F)c1C#N`, the “Percent Effect” value rises from -17.06% to -15.21%.

Going from `Cc1ccc(OCC2CCCN(CC3CCOCC3)C2)cc1` (stereo unspecified) to `Cc1ccccc1N1CC2(CCCCN2CC2CC2)CC1=O.O=C(O)C(F)(F)F` (stereo unspecified), the “Percent Effect” value rises from -21.59% to 0.424%.

First: Cc1cccc(C(C)CNC(=O)N2CCC3(C2)OCCO3)c1 (stereo unspecified)
Second: Cc1cccc(C(=O)N2CCC3(CC(C(=O)N(C)C(C)C)=NO3)C2)c1 (stereo unspecified)
The “Percent Effect” value of the first is lower: -6.289% for the first, 115.7% for the second.

Going from `Cc1ccsc1C(=O)N1CCC2(CC(C(=O)N(C)C(C)C)=NO2)C1` (stereo unspecified) to `CC(C)N(C)C(=O)C1=NOC2(CCN(C(=O)c3cccn3C)C2)C1` (stereo unspecified), the “Percent Effect” value falls from 115.3% to 84.53%.

Going from `CC(C)N(C)C(=O)C1=NOC2(CCN(C(=O)c3ccnnc3)C2)C1` (stereo unspecified) to `CC(C)N(C)C(=O)C1=NOC2(CCN(C(=O)c3ccncc3)C2)C1` (stereo unspecified), the “Percent Effect” value falls from 97.08% to 5.935%.

Going from `O=C(NCC1CC1)C1=NOC2(CCN(S(=O)(=O)c3cccs3)C2)C1` (stereo unspecified) to `CC(C)S(=O)(=O)NCC1CCCN(C(=O)c2cccnc2)C1` (stereo unspecified), the “Percent Effect” value falls from 6.398% to -9.569%.

First: CCc1nc(Cn2ccnc2-c2nccn2C)no1
Second: CCN(Cc1nccn1C)C(=O)c1ccc(NCCc2c[nH]cn2)nc1
The “Percent Effect” value of the first is higher: 0.7793% for the first, -4.233% for the second.

First: Cc1nc(CN(C)C2CCN(Cc3ccno3)C2)no1 (stereo unspecified)
Second: Cc1nc(CN(C)C2CCN(Cc3cccc4cccnc34)C2)no1 (stereo unspecified)
The “Percent Effect” value of the first is lower: 0.1776% for the first, 89.88% for the second.

Compared with `Cc1nc(CN(C)C2CCN(Cc3cccc4c3OCCO4)C2)no1` (stereo unspecified), `CCc1nc2n(n1)CC(NCc1cc(OC)c3c(c1)OCCO3)CC2` (stereo unspecified) is lower in “Percent Effect” value: 98.62% for the first, 96.75% for the second.

First: COc1ccc(OCC(=O)NC(C)c2ccc(F)cc2)c(C(=O)O)c1 (stereo unspecified)
Second: COC(=O)CN(C(=O)c1ccco1)c1cccc(F)c1
The “Percent Effect” value of the first is lower: -8.723% for the first, 6.947% for the second.

Compared with `Cc1cc(-c2nccs2)nc(C2CCN(Cc3ccc(F)cc3)CC2)n1.Cl`, `Cc1cc(-c2nccs2)nc(C2CCN(Cc3ccncc3)CC2)n1.Cl` is higher in “Percent Effect” value: 104.7% for the first, 130.1% for the second.

First: Cc1ccsc1-c1nnc(C2CCN(Cc3ccc(F)cc3)CC2)o1
Second: CCn1c(CN(C)C)nnc1C1CCN(Cc2ccncc2)CC1
The “Percent Effect” value of the first is lower: -8.577% for the first, -6.888% for the second.

First: CNC(=O)CSC(C)c1ccc(Br)cc1 (stereo unspecified)
Second: CS(=O)(=O)NC1CCN(C(=O)c2ccc(Br)cc2)C1 (stereo unspecified)
The “Percent Effect” value of the first is lower: -4.092% for the first, 2.662% for the second.

Compared with `O=c1c2cccnc2cnn1CC(O)c1cccc(C(F)(F)F)c1` (stereo unspecified), `CCN1CCN(C(=O)c2ccc(OC)nn2)c2ccccc21` is lower in “Percent Effect” value: 6.556% for the first, 6.209% for the second.

First: CC(O)CN1CCN(Cc2coc(-c3cccc(Cl)c3)n2)CC1 (stereo unspecified)
Second: COCCN(Cc1coc(-c2cccc(Cl)c2)n1)C1CC1
The “Percent Effect” value of the first is lower: -12.56% for the first, 9.963% for the second.

Going from `Cc1ccc(-c2nc(CCNC(=O)CCN3CCOC3=O)co2)cc1` to `Cc1ccc(-c2nc(CSCCC(=O)NC(N)=O)co2)cc1`, the “Percent Effect” value rises from 4.701% to 98.78%.

Compared with `Cc1ccc(-c2nc(CSCCC(=O)NC(N)=O)co2)c(C)c1`, `NC(=O)NC(=O)CCSCc1coc(-c2cccc(Cl)c2)n1` is lower in “Percent Effect” value: 110.2% for the first, 85.07% for the second.

Compared with `NC(=O)NC(=O)CCSCc1coc(-c2ccc(F)cc2)n1`, `CNC(=O)CS(=O)(=O)Cc1coc(-c2ccc(F)cc2)n1` is lower in “Percent Effect” value: 75.11% for the first, -9.885% for the second.

Compared with `CC(SCCC(=O)NC(N)=O)c1ccc(F)cc1F` (stereo unspecified), `COC1CCN(C(=O)COC(C)=O)CC(=O)N(C)c2ccccc21` (stereo unspecified) is higher in “Percent Effect” value: -2.178% for the first, 102.8% for the second.

First: O=C(NCCc1coc(-c2ccc(F)cc2)n1)NC1CCC(O)CC1 (stereo unspecified)
Second: COC(=O)CSCc1noc(-c2ccc(C)cc2)n1
The “Percent Effect” value of the first is higher: 2.186% for the first, -9.658% for the second.

Going from `CNc1nc(C(=O)NCc2cccnc2N(C)C2CCCCC2)cs1` to `COCCCC(=O)Nc1cccnc1N1CCCCC1`, the “Percent Effect” value falls from 1.168% to 0.2962%.

Compared with `Cc1nn(C)c2nc(N(C)CCN(C)C)sc12`, `Cc1nc2n(n1)CC(NCc1nnc(C(C)(C)C)o1)CC2` (stereo unspecified) is lower in “Percent Effect” value: -12.15% for the first, -15.95% for the second.

Going from `Cc1cc(C#N)ccc1S(=O)(=O)NCc1cnc(N(C)C)n1C` to `CCCN(Cc1cnn(C)c1)S(=O)(=O)c1ccc(F)c(C#N)c1`, the “Percent Effect” value rises from -10.13% to 88.2%.

Going from `CN(C)CC(=O)N1CCC2(CC(=O)N(c3cccc(C#N)c3)C2)C1.O=C(O)C(F)(F)F` (stereo unspecified) to `COCCN1CCCCC12CC(=O)N(c1cccc(C#N)c1)C2.O=C(O)C(F)(F)F` (stereo unspecified), the “Percent Effect” value rises from -15.58% to 96.19%.

Compared with `O=C(O)C(F)(F)F.O=C1CC2(CCCCN2CC2CC2)CN1c1ccccc1` (stereo unspecified), `N#Cc1ccccc1N1CC2(CCCCN2CC2CC2)CC1=O.O=C(O)C(F)(F)F` (stereo unspecified) is lower in “Percent Effect” value: -2.383% for the first, -5.23% for the second.

First: COCCN1CCCCC12CC(=O)N(c1ccccc1OC)C2.O=C(O)C(F)(F)F (stereo unspecified)
Second: COC1CCN(C(=O)CC(C)(C)C)CC(=O)N(C)c2ccccc21 (stereo unspecified)
The “Percent Effect” value of the first is lower: 105% for the first, 108.9% for the second.

Compared with `Cn1cc(NC(=O)N2CCC(NS(C)(=O)=O)CC2)ccc1=O`, `CS(=O)(=O)NC1CCCN(C(=O)Nc2cccnc2)C1` (stereo unspecified) is higher in “Percent Effect” value: -4.185% for the first, 122.7% for the second.

Compared with `CS(=O)(=O)NC1CCCN(C(=O)c2cccnc2)C1` (stereo unspecified), `CCCN(Cc1cnn(C)c1)CC1CCCN(S(C)(=O)=O)C1` (stereo unspecified) is lower in “Percent Effect” value: 108.4% for the first, -6.058% for the second.

First: CCCN(C(=O)CNC1CCc2ncnn2C1)C1=CCCCC1 (stereo unspecified)
Second: CCc1nc2n(n1)CC(NCC(=O)Nc1cc(C)on1)CC2 (stereo unspecified)
The “Percent Effect” value of the first is higher: 7.464% for the first, -10.03% for the second.

First: CC(C)(C)CC(=O)N1CC[C@H]2NC(=O)N(Cc3ccccc3)C(=O)[C@H]21
Second: CC(C)(C)CC(=O)N1CC[C@H]2CC(=O)N(CCc3c[nH]cn3)CC[C@H]2C1
The “Percent Effect” value of the first is higher: -1.242% for the first, -18.99% for the second.

Going from `CCC[C@H]1CN(c2nccc(OC)n2)C[C@@H]1NS(=O)(=O)N(C)C` to `CCS(=O)(=O)c1ncc(CN(C)Cc2ccccc2OC)n1CCOC`, the “Percent Effect” value falls from 12.34% to -30.57%.

First: CCCN(Cc1cnn(C)c1)S(=O)(=O)c1cc(C)cc(F)c1
Second: CCCN(Cc1cnn(C)c1)S(=O)(=O)c1cccc(F)c1C#N
The “Percent Effect” value of the first is lower: 91.35% for the first, 103.9% for the second.

Going from `CCN(Cc1cnn(C)c1)S(=O)(=O)c1ccc(NC(=O)C(C)(C)C)cc1` to `CCN(Cc1cnn(C)c1)S(=O)(=O)c1ccc(NC(C)=O)cc1`, the “Percent Effect” value rises from -17.75% to -1.303%.

Compared with `COCCN(C)S(=O)(=O)c1cc(C)cc(F)c1`, `COc1cc(CNC2CCc3nc(C)nn3C2)cc2c1OCO2` (stereo unspecified) is higher in “Percent Effect” value: -0.1957% for the first, 104.6% for the second.

Compared with `COCCOCC(=O)NCCCOC1CCCc2ccccc21` (stereo unspecified), `CCc1nc2n(n1)CC(NCc1ccccc1OCC(=O)NC)CC2` (stereo unspecified) is higher in “Percent Effect” value: -58.49% for the first, 0.2163% for the second.

First: O=C(NCc1nncn1C1CC1)C1(c2ccccc2)CCOCC1
Second: CCc1nc2n(n1)CC(NCc1cc3ccccc3o1)CC2 (stereo unspecified)
The “Percent Effect” value of the first is higher: 1.62% for the first, -28.44% for the second.

First: Cc1oc(-c2ccc(Cl)cc2)nc1C(=O)NC1=NCCS1
Second: Cc1nc2n(n1)CC(NCc1cc(Cl)c3c(c1)OCCO3)CC2 (stereo unspecified)
The “Percent Effect” value of the first is lower: -49.42% for the first, 95.39% for the second.

Going from `CCOCC(=O)N1Cc2[nH]nc(COCC3CC3)c2C1.O=C(O)C(F)(F)F` to `CCc1nc2n(n1)CC(NCc1cc(OC)c3c(c1)OCO3)CC2` (stereo unspecified), the “Percent Effect” value rises from -0.4061% to 105%.

Going from `COc1cc(CNC2CCCN(c3cccnn3)C2)cc2c1OCO2` (stereo unspecified) to `COc1cc(CNC2CCc3nc(C(C)C)nn3C2)cc2c1OCO2` (stereo unspecified), the “Percent Effect” value falls from -1.044% to -4.906%.

First: COc1cc(CNC2CCc3nc(C)nn3C2)cc2c1OCCO2 (stereo unspecified)
Second: Cc1nc2n(n1)CC(NCc1cc(Cl)c3c(c1)OCCCO3)CC2 (stereo unspecified)
The “Percent Effect” value of the first is higher: 2.484% for the first, 2.469% for the second.
